# FBA Mtb inh = inhibitors of M. tuberculosis fructose-bisphosphate aldolase; P9WQA3; purified M. tuberculosis FBA, fluorescence read-out; inhibition, % at 1 µM; hit rate 2.3% among 360,000; in the data active means inhibition above about 27%;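 further: 0% = vehicle and 100% = reference inhibitor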
# Target sequence (P9WQA3 whole entry, looked up): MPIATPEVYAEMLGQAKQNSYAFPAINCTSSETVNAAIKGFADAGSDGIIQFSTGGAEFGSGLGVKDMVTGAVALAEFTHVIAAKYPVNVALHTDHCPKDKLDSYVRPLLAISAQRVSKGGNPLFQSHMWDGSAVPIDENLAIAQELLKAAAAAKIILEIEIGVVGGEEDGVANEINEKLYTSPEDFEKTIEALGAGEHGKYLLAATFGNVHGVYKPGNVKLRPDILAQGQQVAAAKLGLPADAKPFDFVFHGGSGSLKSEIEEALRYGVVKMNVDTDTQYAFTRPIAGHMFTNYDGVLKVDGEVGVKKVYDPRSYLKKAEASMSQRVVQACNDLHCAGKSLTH
# Vc quorum ag-1 = quorum light induction in luxS cqsA deficient V. cholerae; hit rate 0.16% among 350,000; AID 588436; activation, % at 18.7 µM; V. cholerae BH1578 lux reporter, luminescence, 6 h; in the data active means activation mostly above about 9.7%, no sharp cut-off
# Mtb BioA inh = BioA (M. tuberculosis) enzyme inhibition | purified M. tuberculosis BioA enzyme, plate reader | hit rate 0.096% among 360,000 | inhibition, % at 9.99 µM | AID 602481; in the data active means inhibition above about 40%
# GDH-TPI inh = counter-screen for M. tuberculosis FBA inhibitors: GDH-TPI coupled enzymes; GDH-TPI coupled enzyme counterscreen, NADH absorbance; inhibition, % at 4.8 µM; hit rate 1.2% among 360,000; AID 588335; in the data active means inhibition above about 30%;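 further: 0% = DMSO wells and 100% = wells lacking the enzyme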
# Vc quorum ag-2 = quorum light induction in BH1578 reporter strain | shares compounds with Vc quorum ag-1 | V. cholerae BH1578 lux reporter, luminescence, 6 h | activation, % at 50 µM | 620 tested, under 10 active; call rule not given here
# HeLa tox = cytotoxicity in HeLa cells at 24 hours. shares compounds with Vc quorum ag-1. HeLa viability, CellTiter-Glo ATP luminescence. activity change, negative = cytotoxicity, % at 35 µM. 25 tested, under 10 active. AID 624140;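 active means signal drop with fitted half-maximal concentration at or below twice the highest valid dose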
# The depositor's hits bear a star; i = inactive; nt = no result shown; + = active, no number. A selection: hits, their analogues and other compounds. The true share with any hit is near 3%.
SMILES,FBA Mtb inh,Vc quorum ag-1,Mtb BioA inh,GDH-TPI inh,Vc quorum ag-2,others
CN(CC(=O)Nc1ccc(F)c(F)c1F)C(=O)C1CCC1,-0.2,25.0*,-1.2,2.8,3.0,
COc1ccc(NC(=O)CCS(=O)(=O)c2ccc3c(c2)CCCN3C(C)=O)cc1Cl,-0.3,16.7*,2.3,2.8,3.6,
COC(=O)Nc1ccc(S(=O)(=O)NCCO)cc1,0.4,12.5,0.5,2.5,0.0,
Cc1ccc(Oc2ccc(S(=O)(=O)N3CCOCC3)cc2C(N)=O)c(-n2nc3ccccc3n2)c1,24.6,25.0*,0.8,-6.0,0.9,
COc1ccc(OCCOC(=O)CCS(=O)(=O)c2ccc(C)cc2)cc1,-0.3,12.5,-0.9,7.7,0.2,
C[C@@H]1CN([C@@H](C)CO)C(=O)c2cccc(NS(=O)(=O)c3cn(C)cn3)c2O[C@H]1CN(C)CC1CC1,nt,nt,-1.7,nt,nt,
CC(C)[C@H](NC(=O)c1ccccc1F)C(=O)OCC(=O)NC1CC1,5.1,19.5*,-1.9,1.8,0.4,
CC(=O)C(CC(=O)N1CCCc2ccccc21)C(=O)Nc1ccc(F)cc1 (centres undefined),-1.8,14.3,0.5,4.9,-0.1,
O=C1OC(c2ccc3c(c2)OCO3)N(C(=O)c2ccc(Cl)c(Cl)c2)c2ccccc21 (centres undefined),0.0,0.6,-3.3,2.2,nt,
COC(=O)[C@H]1C[C@H](C(=O)O)[C@@H](C)C1(C)C,-3.4,25.1,-0.8,-1.3,0.1,
COc1ccc(/C=C/C(=O)N2CCOCC2)cc1OC,4.7,0.3,-1.3,20.5,nt,
CCOc1ccccc1N(CC(=O)Nc1ccc2c(c1)OCCO2)S(C)(=O)=O,5.0,21.3,1.0,-13.9,-0.1,
C[C@@H]1CN([C@H](C)CO)C(=O)c2cc(NC(=O)CCC(F)(F)F)ccc2O[C@H]1CN(C)C(=O)Nc1ccccc1,nt,nt,-3.0,nt,nt,
NC(N)=NCCC[C@H](NC(=O)OCc1ccccc1)C(=O)O,-1.9,-0.4,-2.4,-7.6,nt,
COc1ccc(OCCOC(=O)c2cccs2)cc1,2.6,524.3*,2.0,-6.1,151.8,
Cc1cccc(OCC(=O)N(C)CCc2ccccn2)c1,-0.8,25.0*,-0.8,0.0,0.3,
Cc1cc2c(ncn2C)c(NS(=O)(=O)c2cc(Cl)ccc2Cl)c1C,-1.8,16.7*,1.0,5.2,0.3,
CC1(C)Cc2c(sc3c2C(=O)NC(c2cccnc2)N3)CO1 (centres undefined),17.1,-0.2,3.0,7.8,nt,
Cc1ccccc1C(=O)Nc1ccc(-c2nc3ccc(C(=O)c4ccccc4)cc3[nH]2)cc1,2.3,12.5,-2.6,25.4,0.0,
Cc1ccsc1/C=N/Nc1nc(Cl)c(Cl)cc1Cl,0.6,-3.3,-0.1,14.6,nt,
COc1ccc(Cl)cc1S(=O)(=O)NC(C)C(=O)NCCCn1ccnc1 (centres undefined),-3.1,14.3,-0.9,-2.1,0.4,
Cc1ccccc1OCC(=O)OCC(=O)N1CCCc2ccccc21,-2.4,14.3,-0.7,-0.7,0.3,
O=c1oc(Nc2ccccc2Cl)nc2ccccc12,24.1,0.1,nt,2.5,nt,
CCOC(=O)C1=C(C)N=C2SCCC(=O)N2C1c1cc(Br)ccc1OC (centres undefined),-0.2,12.5,nt,6.6,0.1,
Cc1ccc(OCCNC(=O)c2cccc(C)c2)cc1,4.2,+,-0.5,8.6,600.7,HeLa tox=5.9
SMILES,FBA Mtb inh,Vc quorum ag-1,Mtb BioA inh,GDH-TPI inh,Vc quorum ag-2,others
COc1ccc(OC)c(NC(=O)Nc2cccc(Cn3cccn3)c2)c1,-1.3,12.5,0.3,-8.2,0.2,
Cc1cccc(-c2noc(CN(C(=O)C34CC5CC(CC(C5)C3)C4)C(C)C)n2)c1,0.4,17.9*,-0.2,-5.1,0.3,
O=C(N/N=C/c1ccc2c(c1)OCO2)c1cccc2ccccc12,1.3,4.8,-0.4,10.5,nt,
CCc1ccc(OCCNC(=O)c2ccco2)cc1,-0.5,nt,-0.1,-2.7,i,
CCn1c(SCC(=O)OC)nnc1-c1ccncc1,1.8,i,-1.2,8.3,nt,
COc1ccc(S(=O)(=O)N(C)C[C@@H]2Oc3ccc(NC(=O)C4CC4)cc3C(=O)N([C@@H](C)CO)C[C@@H]2C)cc1,nt,nt,-1.1,nt,nt,
COc1ccccc1-c1cnc2c(c1)C(=O)N([C@@H](C)CO)C[C@H](C)[C@@H](CN(C)C(=O)CN(C)C)O2,nt,nt,-0.4,nt,nt,
C[C@@H]1CN([C@@H](C)CO)C(=O)c2cc(NC(=O)Nc3ccc(C(F)(F)F)cc3)ccc2O[C@@H](C)CCCCO[C@@H]1CN(C)C(=O)NC1CCCCC1,nt,nt,-3.0,nt,nt,
Cc1ccccc1C(=O)Nc1cccc(N)c1,5.3,48.1*,-1.7,-9.8,3.0,
C[C@H](CO)N1C[C@H](C)[C@@H](CN(C)C(=O)CCC(F)(F)F)OCCCC[C@H](C)Oc2ccc(NS(=O)(=O)c3ccc(F)cc3)cc2C1=O,nt,nt,0.1,nt,nt,
O=C(COC(=O)C1CC1)Nc1ccc(Oc2ccccc2)cc1,-0.2,-0.2,6.6,2.3,nt,
CCOc1ccc(CNC(=O)c2ccco2)cc1,-4.8,60.4*,2.6,-6.7,i,
CCc1cc(C(=O)c2ccccc2OC)c(N)s1,0.0,12.5,-0.6,18.4,15.4,
C=CCn1c(=O)c(C(=O)NC(C)c2ccccc2)c(O)c2ccccc21 (centres undefined),1.2,450.8*,-0.9,-7.5,0.1,
CN(C)C(=O)CCSc1nnc(-c2ccco2)o1,0.8,101.4*,0.9,-6.2,882.7,
COc1cc(NC(=O)Nc2cccc(Cl)c2)c(OC)cc1NC(=O)CN1CCCCC1,0.2,12.5,-1.3,-5.3,-0.2,
Cc1nc2ncnn2c(C)c1Cc1c(Cl)cccc1Cl,0.8,94.0*,1.5,-3.0,17.9,
Cc1ncc(S(=O)(=O)c2ccccc2)c(-c2ccc(Cl)cc2Cl)n1,-0.5,16.7*,0.2,1.6,0.5,
COc1ccc(NC(=O)Nc2ccc3c(c2)CC(=O)N([C@H](C)CO)C[C@@H](C)[C@@H](CN(C)C(=O)Nc2cccc4ccccc24)O3)cc1,nt,nt,3.3,nt,nt,
COC(=O)[C@@H]1[C@@H](CO)[C@@H]2Cn3c(ccc(-c4ccccc4OC)c3=O)[C@@H]2N1CC1CCOCC1,nt,nt,-0.5,nt,nt,
COC(=O)C[C@H]1CC[C@H]2[C@@H](COc3ccc(NC(=O)Nc4cccc(C)c4)cc3C(=O)N2C)O1,nt,nt,2.8,nt,nt,
CC1CC(C)CN(C(=O)c2cc(-c3ccncc3)nc3ccccc23)C1 (centres undefined),2.7,i,-3.7,10.0,nt,
Cc1ccc(-n2c(C)cn(C(=O)c3ccccc3)c2=S)cc1,2.0,-2.6,-0.4,17.5,nt,
COc1ccc(NC2CCCN(Cc3cccc4cnccc34)C2)cc1 (centres undefined),2.2,-0.9,0.3,14.6,nt,
O=C(NCC(F)(F)F)Nc1ncccn1,1.8,15.4*,-1.4,-1.8,2.5,
CC1=C(C#N)C(c2cccnc2)C2=C(N1)c1ccccc1C2=O (centres undefined),2.1,-0.4,-1.6,-0.6,nt,
COc1ccccc1CNC(=O)C[C@@H]1C=C[C@H](NC(=O)CN(C)C)[C@@H](CO)O1,nt,nt,-1.7,nt,nt,
COc1ccc(Cl)cc1NC(=O)CN1CCc2ccccc2C1,-1.2,106.7*,-1.6,16.8,277.5,

# From PubChem BioAssay
